According to the supplement of paper PMC6555819:

test system: PPARg:RXRa DBDmut IVT, anti-RXR (DBD mutation: RXRa K156A/R161A, NR concentration 270 nM, RXRa partner concentration 90 nM); assay: PBM binding z-score (relative to random genomic background probes); higher = stronger binding; sequences stand for … in GC…GCGATTGACAGCGTAGAATGAAGG
Procedure, shortened: (§1)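 Ligand-free nuclear receptor dimers were applied to custom Agilent 4×180K protein-binding microarrays whose double-stranded probes carried direct-repeat seeds, single-nucleotide variants, half-site ablations and random human genomic background sequences in 34-nt variable regions. Incubation lasted 1 h. Binding z-scores were computed against the random background probes from regression-normalized fluorescence.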

Sequence | PBM binding z-score
TCAATGAGGTTAAAGATCAGGGAACGTGGCGTCG | 2.63
TAGCTTAGGTCATTGGGCCAGTATAGTACGCATC | 2.21
GGAACCAGGGCAAGTTGATAGCAGAGTTTGATGG | 4.63
TTACCAAGATGAAGGTCGTTGATCCCTCTGTAGA | 0.471
TCTTGTAGATCAAGCAGGTTAAGAACGCCTGAGT | 1.42
TGAATGAGGTTAAAGATCAGGGCACGTGGCGTCG | 2.37
ATCTCTAGGTAAGACTCCGTTCAGTGAAGAACGC | 2.22
CCAGACAGGTAAAAGGTAACTCAGTCTGGTACGC | 0.377
TCATATAGGTAAAAGGTGAAATTCGGTGTGGTAA | 5.31
GGAACGAGGACAAGTTGATAGCAGAGTTTGATGG | 0.934
TCGAGTAGGTTTGTCGGGGCATTCAGCCAACATA | 0.713
GATACAGGGTCAGCTAGAGGCCAGAGTGTGGAAA | 0.974
TAGCCAAGGTCATGGGCCAGTATACCACGCGAAC | 1.56
GCTAGTTGGTGAGTAAAAGGTCACACACCGGTCG | 0.239
CCTACTGGGCCATCAGATCATTGATATCAACGTT | 4.57
TAGCCTAGGTCATCCGGGCCAGTATAGTGTCGGC | 1.42
CGTCCAAGGTCAAAGGACAGTGAAGAGATGACGG | 2.81
TCACGGAGGACACGAAAGGTCAGAGCTCGACATC | 1.84
AATGCAGGGTCACTAGGCCAGAGTAGGTACGAAT | 4.1
CGAACTAGGTCATTGGCAGGACAGTGAATAGTAA | 8.14

Sequence | PBM binding z-score
TCATATAGGTAATACAGGTGAAGGTCGGCATCTA | 4.61
AGAATGAGGTTAAGATCAGTGAAACAGAATACAT | 2.35
TGAATGAGGTTATAAGATCAGGCAACGTTGCAAA | 0.78
CGAACGAGGGCATGAGTTGACAGCAAATGCCGAT | 2.75
CGAACTGGGTCATTGACAGGACAGTGAATAGTAA | 7.7
GCTGCTAGGCCAACTGATGGTCAGCTAAAGCTCG | 1.28
TCTAGTTGGTCACGGAGGTCACACACGACGGGTA | 2.46
CGTCCAAGGTCAATGCTAGGACAGTGAAAGCATT | 3.02
CAAACTAGGTCAGAACAGGACAGTGAAGGATGAT | 7.14
ATCTCTAGGAAACAAGTTCAGTGAAAGAGAGGAC | -0.477
AGTCAAAGTTCATCTAGGTAACTTAAGATATGCT | 1.01
TCTAGTTGGTCACGGAGGTCACCCACGACGGGTA | 2.32
CAAACTAGGTCACGAAAGGTCAATGTCGAATGAC | 8.46
ATAGACAGGTGAGTGAAGGTAACTCAGCTGGACG | -0.0175
CCCACTGGGCCAAGGTCATTGATCAGTCAAAGCA | 2.96
ATATGTAGGTTGTCGGGTCATTCAGTTTGCGCAT | 4.37
ACTAGCAGGCCAAGTTTGGGTCACTTAAACAAAG | 0.815
GGAACGAGGGCAAGTTGATAGCAGAGTTTGATGG | 3.78
GCGACTGGAGCATCAGCAGGTTACCATAACTTAA | 0.414
AATACAGGGTCACAAGGCCAGAGTAGGTACGAAT | 3.6

test system: PPARg:RXRa IVT, anti-PPARg (NR concentration 270 nM, RXRa partner concentration 90 nM); assay: as above
Procedure, shortened: as §1

Sequence | PBM binding z-score
TCAATGAGGTTAAAGATCAGGGAACGTGGCGTCG | 2.57
TAGCTTAGGTCATTGGGCCAGTATAGTACGCATC | 3.15
GGAACCAGGGCAAGTTGATAGCAGAGTTTGATGG | 3.75
TTACCAAGATGAAGGTCGTTGATCCCTCTGTAGA | 0.0475
TCTTGTAGATCAAGCAGGTTAAGAACGCCTGAGT | 0.613
TGAATGAGGTTAAAGATCAGGGCACGTGGCGTCG | 3.82
ATCTCTAGGTAAGACTCCGTTCAGTGAAGAACGC | 1.25
CCAGACAGGTAAAAGGTAACTCAGTCTGGTACGC | 0.821
TCATATAGGTAAAAGGTGAAATTCGGTGTGGTAA | 5.24
GGAACGAGGACAAGTTGATAGCAGAGTTTGATGG | 0.446
TCGAGTAGGTTTGTCGGGGCATTCAGCCAACATA | 0.173
GATACAGGGTCAGCTAGAGGCCAGAGTGTGGAAA | 2.4
TAGCCAAGGTCATGGGCCAGTATACCACGCGAAC | 3.66
GCTAGTTGGTGAGTAAAAGGTCACACACCGGTCG | 2.74
CCTACTGGGCCATCAGATCATTGATATCAACGTT | 3.97
TAGCCTAGGTCATCCGGGCCAGTATAGTGTCGGC | 2.94
CGTCCAAGGTCAAAGGACAGTGAAGAGATGACGG | 3.71
TCACGGAGGACACGAAAGGTCAGAGCTCGACATC | 1.63
AATGCAGGGTCACTAGGCCAGAGTAGGTACGAAT | 5.62
CGAACTAGGTCATTGGCAGGACAGTGAATAGTAA | 8.31

Sequence | PBM binding z-score
TCATATAGGTAATACAGGTGAAGGTCGGCATCTA | 3.61
AGAATGAGGTTAAGATCAGTGAAACAGAATACAT | 2.8
TGAATGAGGTTATAAGATCAGGCAACGTTGCAAA | 1.81
CGAACGAGGGCATGAGTTGACAGCAAATGCCGAT | 2.11
CGAACTGGGTCATTGACAGGACAGTGAATAGTAA | 7.88
GCTGCTAGGCCAACTGATGGTCAGCTAAAGCTCG | -0.0931
TCTAGTTGGTCACGGAGGTCACACACGACGGGTA | 4.2
CGTCCAAGGTCAATGCTAGGACAGTGAAAGCATT | 3.24
CAAACTAGGTCAGAACAGGACAGTGAAGGATGAT | 7.34
ATCTCTAGGAAACAAGTTCAGTGAAAGAGAGGAC | 0.373
AGTCAAAGTTCATCTAGGTAACTTAAGATATGCT | 3.43
TCTAGTTGGTCACGGAGGTCACCCACGACGGGTA | 4.17
CAAACTAGGTCACGAAAGGTCAATGTCGAATGAC | 9.35
ATAGACAGGTGAGTGAAGGTAACTCAGCTGGACG | 0.973
CCCACTGGGCCAAGGTCATTGATCAGTCAAAGCA | 4.5
ATATGTAGGTTGTCGGGTCATTCAGTTTGCGCAT | 4.47
ACTAGCAGGCCAAGTTTGGGTCACTTAAACAAAG | 1.34
GGAACGAGGGCAAGTTGATAGCAGAGTTTGATGG | 2.54
GCGACTGGAGCATCAGCAGGTTACCATAACTTAA | 0.0135
AATACAGGGTCACAAGGCCAGAGTAGGTACGAAT | 5.38
